The values that follow come from ChEMBL document CHEMBL1157539, “Thousands of chemical starting points for antimalarial lead identification” (Nature, 2010).

Common to all, as to assay type: functional
Assay [1] has as its system Plasmodium falciparum. As to the kind of experiment: GSK_TCMDC: Inhibition of Plasmodium falciparum 3D7 in whole red blood cells, using parasite LDH activity as an index of growth. Test compounds present at 2uM.
The test system of assay [2] is Plasmodium falciparum. As to the kind of experiment: GSK_TCMDC: Inhibition of Plasmodium falciparum Dd2 in whole red blood cells, using parasite LDH activity as an index of growth. Test compounds present at 2uM.
A further assay concerns HepG2. As to the kind of experiment: GSK_TCMDC: Percent inhibition of human HepG2 cell line. Test compounds present at 10uM.

`CC(C)(C)C(C)(C)Cc1ccc(O)c(CN2CCN(c3ccccc3)CC2)c1`: the Inhibition in the assay with Plasmodium falciparum [1] is recorded as 99%; in the assay with Plasmodium falciparum [2], 98%; in the assay on HepG2, 6%.

On to `CCC(C)(C)n1c(C)cc2c3c(N)nc(N)nc3ccc21`, for which the Inhibition in the assay on Plasmodium falciparum [1] is 97%; in the assay with Plasmodium falciparum [2], 85%; in the assay with HepG2, 69%.

Turning to `O=C(Nc1ccccc1)N(Cc1cccc(-c2cccc(CNCc3ccc4c(c3)OCO4)c2)c1)C1CCN(Cc2ccccc2)CC1.O=C(O)C(F)(F)F`, the Inhibition was found to be 100% in the assay with Plasmodium falciparum [1], 84% with Plasmodium falciparum [2] and 96% in the assay with HepG2.

Take `CN(C)CCN(C)Cc1cccc(-c2cccc(NC(=O)c3cccc(C#N)c3)c2)c1.O=C(O)C(F)(F)F`: the Inhibition in the assay on Plasmodium falciparum [1] turned out to be 92%; in the assay with Plasmodium falciparum [2] it was 10%; in the assay with HepG2, 0%.

For `Cl.O=C(Nc1ccc2c(c1)CCN(C1CCC1)CC2)c1ccc(-n2ccnc2)cn1`, the Inhibition with Plasmodium falciparum [1] is given as 92%; with Plasmodium falciparum [2] it was 0%; with HepG2 it was 8%.

Turning to `CC(C)(C)c1cc(C(=O)N2CCN(c3nccnc3C#N)CC2)n(Cc2ccccc2)n1`, the figures for the Inhibition in the assay with Plasmodium falciparum [1], with Plasmodium falciparum [2] and with HepG2 were 100%, 93% and 0%, respectively.

On to `CC1(C)N=C(N)N=C(N)N1OCCCc1ccccc1.Cl`, for which the Inhibition in the assay with Plasmodium falciparum [1] is 96%; in the assay on Plasmodium falciparum [2] it was 94%; in the assay with HepG2 it was 64%.

In the case of `CC1(C)OC[C@]2(C)[C@@H](CC[C@]3(C)C4=CC(=O)CCC4CC[C@@H]23)O1` (stereo not given in full), the values for the Inhibition in the assay with Plasmodium falciparum [1], in the assay on Plasmodium falciparum [2] and in the assay with HepG2 were 97%, 95% and 0%, respectively.

For the compound `Cc1cccc(NC(=O)Nc2ccc(I)c(OCCN(C)C)c2)c1C`, the Inhibition is reported as 96% in the assay on Plasmodium falciparum [1], 17% in the assay on Plasmodium falciparum [2] and 13% with HepG2.

As for `CN(CC(=O)Nc1cc(C(F)(F)F)ccc1-n1cncn1)Cc1nc2ccccc2s1`, the Inhibition in the assay with Plasmodium falciparum [1] was 87%; with Plasmodium falciparum [2] it was 64%; with HepG2 it was 3%.

For the compound `CNCCNC(=O)C1Cc2c([nH]c3c(C)cccc23)C(c2ccc(Cl)c(Cl)c2)N1` (stereo not given), the Inhibition with Plasmodium falciparum [1] was 100%; in the assay with Plasmodium falciparum [2] it was 60%; in the assay with HepG2, 13%.

Take `O=C(CCc1cccnc1)Nc1ccc(-c2cccc(-c3nc4cc(F)ccc4[nH]3)c2)cc1`: the values for the Inhibition in the assay with Plasmodium falciparum [1], in the assay on Plasmodium falciparum [2] and in the assay with HepG2 were 86%, 9% and 67%, respectively.

Regarding `Oc1ccc(CCNCc2ccc(OCc3ccccc3)c(OCc3ccccc3)c2)cc1`, the Inhibition with Plasmodium falciparum [1] was determined as 88%; with Plasmodium falciparum [2], 9%; with HepG2, 31%.

For the compound `Br.Oc1cccc2c1CC(NCc1ccccc1)CC2` (stereo not given), the Inhibition is given as 90% in the assay with Plasmodium falciparum [1], 24% in the assay on Plasmodium falciparum [2] and 4% in the assay with HepG2.

For the compound `Clc1ccc(-c2ccc(CNCCCN3CCCC3)cc2)cc1`, the figures for the Inhibition in the assay with Plasmodium falciparum [1], in the assay with Plasmodium falciparum [2] and with HepG2 were 91%, 21% and 47%, respectively.

As for `COc1ccc(NC(=O)NC2CCN(CCCCCNC(=O)/C=C/c3ccc(Cl)c(Cl)c3)C2)c(OC)c1` (stereo not given), the values for the Inhibition in the assay with Plasmodium falciparum [1], with Plasmodium falciparum [2] and in the assay with HepG2 were 96%, 9% and 24%, respectively.

With `Cc1cc(N2CCCC2)nc(Nc2ccc(NC(=O)C(C)(C)C)cc2)n1`, the Inhibition is 95% with Plasmodium falciparum [1], 15% in the assay on Plasmodium falciparum [2] and 24% in the assay with HepG2.

With `CCCCCCN1CCCN(Cc2ccc(C(=O)Nc3ccc(C(C)(C)C)cc3)cc2)CC1.O=C(O)C(F)(F)F`, the figures for the Inhibition in the assay on Plasmodium falciparum [1], in the assay on Plasmodium falciparum [2] and in the assay with HepG2 were 100%, 32% and 53%, respectively.

For `Cc1cc(OCCCN2CCCCC2)ccc1NC(=O)COc1ccc(Cl)cc1C(=O)c1cc(Cl)cc(C#N)c1`, the figures for the Inhibition in the assay with Plasmodium falciparum [1], in the assay on Plasmodium falciparum [2] and with HepG2 were 93%, 16% and 28%, respectively.

Turning to `Cn1nc(C(F)(F)F)c(-c2ccc(Br)cc2)c1NC(=O)Nc1ccc(F)cc1F`, the Inhibition in the assay with Plasmodium falciparum [1] is 99%; in the assay with Plasmodium falciparum [2] it was 99%; with HepG2, 16%.

One may read the Inhibition as the drop in the measured response relative to a control, in per cent. The low end stands for little suppression, the high end for strong suppression.
